HT1080-NT tox = kills 2HG-producing HT-1080-NT fibrosarcoma cells; HT-1080-NT fibrosarcoma viability, CellTiter-Glo ATP luminescence, 48 h; Potency, µM (highest dose often 46.1 µM), inactives show at the highest dose activity, negative = less viability, most hits filed as cytotoxic; 360,000 compounds, 1.6% hits; AID 686970;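 also: NT is the 2HG producing partner of a matched IDH1 knockdown line; 0% = DMSO-treated cells and -100% = media-only wells without cells; nearly all actives have a fitted effect of over 55% in size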
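750 cells/well, RPMI + 5% FBS; 2 h settle, compound pin-transfer, 48 h at 37 degrees C. CellTiter-Glo 10 min RT, luminescence. Normalized to DMSO and media-only wells.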
DT40 TDP1 no CPT = qHTS for Inhibitors of human tyrosyl-DNA phosphodiesterase 1 (TDP1): qHTS in cells in absence of CPT; DT40 Tdp1-/- hTDP1 cells, no CPT, ATP luminescence, 48 h; Potency, µM (titrated, usually from 46.2 µM), without a hit: at the highest dose activity change, negative = growth inhibition, usual class: inhibitors; 420,000 compounds, 15% hits; AID 686978, 2013; also: % is scaled to controls: 0 for no effect and ±100 for the full control effect; nearly all actives have a fitted effect of over 55% in size
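Stably hTDP1-transfected Tdp1-null chicken DT40 cells were treated with library compounds minus camptothecin and grown for at least 48 hr at 37 °C, after which cellular ATP was quantified by luminescence.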
TGFb inhibitor = blocks TGF-b signaling; 410,000 compounds, 1.2% hits; Potency, µM (top dose mostly 46.1 µM), inactives show at the highest dose activity, negative = inhibition, hits mostly inhibitors; HepG2 CAGA-GFP TGF-b/SMAD3 reporter, GFP fluorescence, 18 h; TGF-beta stimulated, 500 pg/mL final; AID 588855; also: % is scaled to controls: 0 for no effect and ±100 for the full control effect; nearly all actives have a fitted effect of over 65% in size
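Smad-responsive CAGA-GFP expression was quantified in HEPG2 cells exposed to compounds and 500 pg/mL final TGF-beta for 18 h at 37 degrees C; unstimulated wells defined full inhibition.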
HepG2 viability = kills HepG2 cells in TGF-b inhibitor counter-screen | Potency, µM (series often up to 46.1 µM), without a hit: at the highest dose activity change, negative = cytotoxicity, usual class: cytotoxic | 410,000 compounds, 0.76% hits | HepG2 CAGA-GFP viability, ATP luminescence, 18 h
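HepG2 CAGA-GFP cells (1000/well, DMEM with 1% FBS) received compound, then TGF-beta at 500 pg/mL final, and were incubated 18 hours at 37 degrees C. Viability was read by CellTiter-Glo luminescence. Media-only wells were set as complete cell-killing and DMSO as no toxicity.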
DT40 TDP1 CPT = growth inhibition of DT40 Tdp1-/-;hTDP1 cells with camptothecin (screen for TDP1 inhibitors); chicken DT40 Tdp1-/-;hTDP1 cells + 20 nM CPT, ATP luminescence, 48 h; Potency, µM (highest dose often 46.2 µM), inactives show at the highest dose activity change, negative = growth inhibition, usual class: inhibitors; 420,000 compounds, 12% hits; AID 686979; also: % is scaled to controls: 0 for no effect and ±100 for the full control effect; nearly all actives have a fitted effect of over 55% in size
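Cell growth measured by CellTiter-Glo luminescence after a minimum 48 h, 37 C compound exposure with 20 nM CPT in Tdp1-knockout DT40 cells stably expressing hTDP1, seeded 400/well; qHTS titration format.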
HT1080 IDH1KD tx = toxicity to HT-1080 IDH1 knockdown cells (counter line); HT-1080 IDH1 knockdown viability, ATP luminescence, 48 h; Potency, µM (series often up to 46.1 µM), for inactives: at the highest dose activity, negative = toxicity, actives largely listed as cytotoxic; 360,000 compounds, 2% hits;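 also: 0% = DMSO wells and -100% = cell-free medium wells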
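Cytotoxicity counter-line: IDH1KD HT-1080, 48 h, CellTiter-Glo. Curves classed by r2, magnitude and activity.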
An asterisk follows results filed as active; ? = inconclusive; . = no result shown. A selection: hits, their analogues and other compounds. The true share with any hit is near 17%. Calls follow the shape of the dose curve; as a rule, active = well fitted curve in the direction sought with a large enough effect; inconclusive = small, poorly fitted or top-dose-only effect, or another doubt; inactive = no such curve, though single readings can be large; an effect the other way counts as inactive or inconclusive. Potency is read from the fitted curve at half-maximal effect.

SMILES	HT1080-NT tox	DT40 TDP1 no CPT	TGFb inhibitor	HepG2 viability	DT40 TDP1 CPT	HT1080 IDH1KD tx
CCCSCCCNC(=O)C1CCN(c2nc3ccccc3nc2C(F)(F)F)CC1	.	16.4µM*	?	-5.4%	20.6µM*	.
O=P(OC1CCCCC1)(OC1CCCCC1)C(Nc1ccccc1)c1cccnc1 (configuration not stated)	-19.2%	14.6µM*	25.9%	31.0%	?	-21.2%
COc1cccc(NC(=O)CSc2nc(O)c(C/C=C/c3ccccc3)c(=O)[nH]2)c1	.	?	-10.8%	-0.3%	-6.4%	.
CC(=O)c1ccc(NC(=O)CC23CC4CC(C2)CC(n2nnc(C)n2)(C4)C3)cc1	0.0%	13µM*	5.4%	5.7%	?	4.8%
O=C(NC1CCCCCCC1)c1cc(COc2ccc3ncccc3c2)on1	-15.1%	4.61µM*	?	-11.8%	3.66µM*	-19.8%
COC(=O)C1=C(C)N(Cc2ccccc2)C(=NCc2ccc(OC)cc2)N[C@H]1c1ccccc1	-20.8%	8.2µM*	?	-84.5%	7.31µM*	?
OCCNc1nc(N2CCN(c3ccccc3)CC2)nc2ccccc12	-2.5%	?	8.8%	-33.1%	23.1µM*	-3.2%
CCn1c(SCC(=O)Nc2oc(C)c3c(C)n[nH]c(=O)c23)nnc1-c1ccco1	-0.1%	-13.9%	11.5%	-8.8%	-22.5%	-14.3%
Cc1cccc(C)c1NC(=O)c1csc(COCCO)n1	18.9%	-5.4%	3.8%	-29.1%	-0.1%	0.4%
Cc1ccc(Cl)c2sc(N3CCN(C(=O)c4ccco4)CC3)nc12	-3.8%	16.4µM*	?	-16.7%	?	-6.3%
C=CS(=O)(=O)c1c2cc(OC)ccc2nc2ccc(OC)cc12	?	2.59µM*	?	14.1µM*	2.31µM*	?
Cc1cccc(/C=C\c2nc3ccccc3c(=O)[nH]2)c1	?	18.4µM*	2.2%	-8.1%	20.6µM*	5.8µM*
O=C(Nc1cccc(C(=O)N2CCN(c3cccc(Cl)c3)CC2)c1)c1nsc2ccccc12	.	16.4µM*	13.9%	-26.9%	18.4µM*	.
Cc1ccc(CSCCNS(C)(=O)=O)cc1	5.4%	-19.7%	-1.3%	-9.5%	-7.7%	12.6%
CC(=O)Nc1cccc(-c2cc(NC=O)c3ncc(-c4ccc(C(C)=O)cc4)n3c2)c1	23.1µM*	16.4µM*	?	-2.0%	?	-5.8%
COCOCCn1cc(CN2CCS(=O)(=O)N(Cc3ccc(-c4ccc(Cl)nc4)cc3)C(C(C)C)C2=O)nn1 (configuration not stated)	-16.5%	-0.7%	-7.7%	1.2%	7.31µM*	-3.5%
Cc1ccc2[nH]c(=O)c(CN(CCCN(C)C)C(=O)Nc3ccc(Cl)cc3)cc2c1	3.7%	6.31µM*	22.5%	-24.1%	7.08µM*	2.0%
CCOC(=O)c1[nH]c2ccc(Br)cc2c1NC(=O)CCN1CCN(C(=O)OCC)CC1	-4.0%	?	-18.5%	-12.6%	?	-14.6%
C=CCNC(=O)/C(C#N)=C/c1c(N2CCN(c3cccc(Cl)c3)CC2)nc2c(C)cccn2c1=O	0.2%	?	-24.0%	-21.9%	?	16.9%
CSc1c(CC(=O)Nc2ccccc2)n(C)c2ccccc12	-21.6%	?	-1.1%	-0.3%	14.6µM*	-26.5%
CCOn1c(-n2nc(C)cc2C)nc2ccccc2c1=O	2.0%	-5.2%	-0.5%	-7.1%	8.7%	-4.4%
Fc1ccc2nc(Nc3nc4c(F)cccc4s3)sc2c1	-29.4%	?	?	-31.4%	?	?
O=C(CSc1nccc(=O)[nH]1)N1CCN(c2ccccc2)CC1	0.7%	?	11.1%	-31.3%	?	1.1%
CC(C)Nc1nc(-c2ccccc2F)c2sc(-c3ccccc3)cc2n1	8.7%	?	21.6%	-18.3%	?	-6.8%
COc1ccc(Cl)cc1C(=O)Nc1ccc(NC(C)=O)cc1	0.1%	0.6%	?	10.1%	1.5%	-1.5%
SMILES	HT1080-NT tox	DT40 TDP1 no CPT	TGFb inhibitor	HepG2 viability	DT40 TDP1 CPT	HT1080 IDH1KD tx
Cc1ccc(Cl)cc1N1CCN(C(=O)COc2ccc(S(=O)(=O)NC(C)C)cc2)CC1	-15.0%	18.4µM*	?	-27.4%	13µM*	-17.3%
COc1cc(NC(=O)c2ccc(C(C)(C)C)cc2)c(OC)cc1NC(=O)CN1CCCCC1	0.3%	20.6µM*	-18.8%	0.0%	?	-2.5%
CC1=CC(C)(C)N(S(=O)(=O)c2ccc(F)cc2)c2ccc(C)cc21	7.08µM*	5.8µM*	-23.4%	-42.4%	?	?
Cc1nc2ccc(S(=O)(=O)CCC(=O)Nc3ccc(F)cc3C)cc2s1	.	?	-1.1%	3.4%	?	.
Cc1ccc(CN2C(=O)CN(C3CCCCCC3)C(=O)C2c2ccc(F)cc2)cc1 (configuration not stated)	.	16.4µM*	-6.8%	-3.9%	18.4µM*	.
COc1cc(S(=O)(=O)N2CCOCC2)ccc1NC(=O)COC(=O)c1cc(OC)c(OC)c(OC)c1	1.7%	?	-20.6%	-2.0%	-17.7%	-9.8%
C[C@@H]1O[C@@H](O[C@@H]2C(=O)c3c(O)cc(O)cc3O[C@H]2c2ccc(O)c(O)c2)[C@H](O)[C@H](O)[C@H]1O	17.0%	-4.6%	-2.1%	0.6%	0.1%	11.2%
CCOc1ccc(N2C(=O)C3C(C2=O)C3(c2ccccc2)c2ccccc2)cc1 (configuration not stated)	-1.2%	?	?	14.8%	18.4µM*	-6.4%
COc1ccc(CCNC(=O)CN2C(=O)COc3ccc(S(=O)(=O)N4CCOCC4)cc32)cc1OC	11.4%	18.7%	19.2%	3.5%	-24.9%	29.2%
CCOC(=O)c1ccc2nc(C)c3c(c2c1)OC(C)C3 (configuration not stated)	-14.6%	-13.2%	12.5%	7.9%	-7.5%	-14.2%
CSc1nc(N)nc2c1ncn2CC(=O)N[C@H](C)c1cccc2ccccc12	9.1%	?	0.6%	-3.9%	?	8.2%

Screens: PubChem, National Center for Advancing Translational Sciences (NCATS)
